{
  "source": "PubChem BioAssay (Tox21)",
  "note": "Values joined by “and” are separate entries in the source; they are usually repeats but may differ in a detail not shown here. Identical values can stand only once. Inconclusive results are not listed. A call without a number means that no potency is given here. Unmarked numbers belong to inactive results. Active and inactive are the calls of the source. Calls follow the shape of the dose curve; as a rule, active = well fitted inhibition curve with a large enough effect in the repeat runs; inconclusive = weak or mixed curves; inactive = flat fitted curve, though single readings scatter. Potency is read from the fitted curve at half-maximal effect.",
  "data": [
    {"assay": "qHTS assay to identify small molecule HDAC inhibitors (AID 1259364); also: nearly all actives have a fitted effect of over 45% in size; as to activity change, negative = inhibition: top concentration of the series differs between compounds", "conditions": "HCT-116 HDAC-Glo I/II luminescence, 2 h; series mostly up to 92.4 µM; activity change, negative = inhibition: at the top concentration", "excerpt": "U.S. Tox21 Program National Center for Advancing Translational Sciences [NCATS] NIH Chemical Genomics Center [NCGC] U.S. Environmental Protection Agency [EPA] National Institutes of Environmental Health Sciences [NIEHS] National Toxicology Program [NTP] U.S. Food and Drug Administration [FDA] Tox21 Assay Overview: Histone deacetylases (HDACs) are a group of epigenetic enzymes that regulate gene expression by histone deacetylation. HDACs are capable of introducing epigenetic modifications and such aberrations contribute to the onset and progression of several human diseases, thus making HDACs a popular therapeutic target. For identifying endogenous class I/II HDAC inhibitors a homogenous, luminogenic HDAC I/II cell based assay was used to measure the relative activity of class I and II HDACs from cells. Wild type HCT-116 cells were used to screen Tox21 libraries for identifying class I/II HDAC inhibitors.\nTox21 Assay Protocol Summary: HCT-116 cells were dispensed at 1,500 per well in 5uL of culture medium into white solid bottom 1536-well plates (Greiner Bio-One, Monroe, NC) using a Multidrop Combi (Thermo Scientific, Waltham, MA) dispenser. The assay plates were incubated at 37 C and 5% CO2 for an overnight, and then 23nL of compounds dissolved in DMSO and positive control were transferred using a Pintool station (Wako, San Diego, CA). The assay plates were incubated at 37C and 5% CO2 for 2hr. After compound treatment, 4uL of HDAC-Glo reagent (Promega Corporation, Madison, WI) was added to each well of the assay plates using Flying Reagent Dispenser (FRD, Aurora Discovery, San Diego, CA) and incubated the assay plates at room temperature for 30min. The luminescence signal was quantified using a ViewLux plate reader (Perkin Elmer, Shelton, CT).", "values": [
      {"smiles": "N#CC(Br)Br", "Potency": "inactive"},
      {"smiles": "CC(C)NC(C)C", "activity change, negative = inhibition": "-2.87% [at 42.5 µM]"},
      {"smiles": "CCOCN(C(=O)CCl)c1c(C)cccc1CC", "Potency": "inactive"},
      {"smiles": "N#CCCCl", "Potency": "inactive"},
      {"smiles": "CCCCN(CC)c1c([N+](=O)[O-])cc(C(F)(F)F)cc1[N+](=O)[O-]", "Potency": "inactive"},
      {"smiles": "CCCCCCCCOC(=O)c1ccccc1C(=O)OCCCCCCCC", "Potency": "inactive"},
      {"smiles": "Oc1cc(Cl)ccc1Cl", "Potency": "inactive"},
      {"smiles": "Cc1cc(C)cc(C)c1", "Potency": "inactive"},
      {"smiles": "Oc1c(Cl)c(Cl)c(Cl)c(Cl)c1Cl", "Potency": "inactive"},
      {"smiles": "COc1ccc(C=O)cc1", "Potency": "inactive"},
      {"smiles": "COc1ccc(C(CN(C)C)C2(O)CCCCC2)cc1", "note": "(stereo not given)", "Potency": "inactive"},
      {"smiles": "O=C(O)C(F)(F)C(F)(F)C(F)(F)C(F)(F)C(F)(F)C(F)(F)C(F)(F)F", "Potency": "inactive"},
      {"smiles": "Nc1ccc(Cl)cc1N", "Potency": "19.3 µM (active)"},
      {"smiles": "O=S(=O)(Oc1ccc(Cl)cc1)c1ccc(Cl)cc1", "Potency": "inactive"},
      {"smiles": "O=P(O)(O)CCCl", "Potency": "inactive"},
      {"smiles": "CC(C)Oc1cc(-n2nc(C(C)(C)C)oc2=O)c(Cl)cc1Cl", "Potency": "inactive"},
      {"smiles": "NCc1cccnc1", "Potency": "inactive"},
      {"smiles": "O=[N+]([O-])c1cccc2ccccc12", "Potency": "inactive"},
      {"smiles": "CC1(C)C(C=C(Cl)Cl)C1C(=O)OC(C#N)c1cccc(Oc2ccccc2)c1", "note": "(stereo not given)", "Potency": "inactive"},
      {"smiles": "CC(C)N(C(=O)SCC(Cl)=C(Cl)Cl)C(C)C", "Potency": "inactive"},
      {"smiles": "c1ccc(N=Nc2ccccc2)cc1", "Potency": "30.6 µM (active)"},
      {"smiles": "CCCCOCCOP(=O)(OCCOCCCC)OCCOCCCC", "Potency": "inactive"},
      {"smiles": "CC(C)(C)c1ccccc1O", "Potency": "inactive"},
      {"smiles": "C1=Cc2cccc3cccc1c23", "Potency": "inactive"},
      {"smiles": "Cc1cc(Cl)ccc1OCCCC(=O)O", "Potency": "inactive"},
      {"smiles": "C#CCOS(=O)OC1CCCCC1Oc1ccc(C(C)(C)C)cc1", "note": "(stereo not given)", "Potency": "inactive"},
      {"smiles": "C=CC(=O)OCCO", "Potency": "inactive"},
      {"smiles": "CCCCCc1cc(O)cc(O)c1", "Potency": "inactive"},
      {"smiles": "Nn1cnnc1", "Potency": "inactive"},
      {"smiles": "Nc1c(Cl)cc([N+](=O)[O-])cc1Cl", "Potency": "inactive"},
      {"smiles": "O=C(Nc1ccc(Br)cc1)c1cc(Br)cc(Br)c1O", "Potency": "6.83 µM (active) and 6.11 µM (active) and 6.68 µM (active)"},
      {"smiles": "CC(C)=CC1C(C(=O)OCc2coc(Cc3ccccc3)c2)C1(C)C", "note": "(stereo not given)", "Potency": "inactive"},
      {"smiles": "CCC(C)c1cc([N+](=O)[O-])cc([N+](=O)[O-])c1O", "note": "(stereo not given)", "Potency": "inactive"},
      {"smiles": "c1ccc(P(c2ccccc2)c2ccccc2)cc1", "Potency": "inactive"},
      {"smiles": "Nc1ccc(Cl)c(Cl)c1", "Potency": "inactive"},
      {"smiles": "CCC(CC)Nc1c([N+](=O)[O-])cc(C)c(C)c1[N+](=O)[O-]", "Potency": "inactive"},
      {"smiles": "N#Cc1cc(Br)c(O)c(Br)c1", "Potency": "inactive"},
      {"smiles": "O=[N+]([O-])c1ccc(O)c([N+](=O)[O-])c1", "Potency": "30.8 µM (active) and 27.3 µM (active)"},
      {"smiles": "CCOC(=S)S", "Potency": "inactive"},
      {"smiles": "CCN(CC)C(=O)SCc1ccc(Cl)cc1", "Potency": "inactive"}
    ]}
  ]
}
